In all, about 340,000 compounds went through this assay and about 930 (0.27%) were called active. The sample as a whole holds a higher share of actives than the screen did. Unmarked numbers belong to inactive results.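 The calls were made as follows: active = inhibition above the screen-wide average of all tested compounds plus 3 SD (cut at about 25% in these data); inactive = the rest.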

For 58 compounds, inhibition results are on record in PubChem BioAssay AID492972 (The Scripps Research Institute Molecular Screening Center, 2010).

Chain of Platelet-activating factor acetylhydrolase IB subunit alpha1 (Homo sapiens) (Q15102 whole entry, looked up): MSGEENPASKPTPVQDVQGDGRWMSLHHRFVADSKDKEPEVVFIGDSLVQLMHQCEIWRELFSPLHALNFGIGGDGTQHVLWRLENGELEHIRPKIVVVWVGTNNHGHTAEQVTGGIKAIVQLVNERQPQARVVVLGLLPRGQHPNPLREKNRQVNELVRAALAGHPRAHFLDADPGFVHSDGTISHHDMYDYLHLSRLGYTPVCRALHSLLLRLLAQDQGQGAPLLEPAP

The assay concerns the target Platelet-activating factor acetylhydrolase IB subunit alpha1 (Homo sapiens) (UniProt Q15102). Put plainly: inhibition of PAF acetylhydrolase 1B subunit 3 – biochemical, fluorescence polarization, human, primary screen (AID 492972).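 Also: 0% = enzyme with DMSO only and 100% = wells lacking PAFAH1B3 protein.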 The following applies: recombinant PAFAH1B3, FP-rhodamine probe, at 3.39 µM, hits give high values.
In the case of `O=C(Nc1nnc(-c2ccc(F)cc2)s1)c1c(F)cccc1Cl`, the inhibition (as a rule, the relative decrease from the control value, in per cent) was 4.95%.
Take `COc1ccc(N2CCN(C3CCCCC3NS(=O)(=O)c3ccccc3)CC2)cc1` (stereo not drawn): the inhibition was 7.46%.
`COCCNC(=S)Nc1cc(S(=O)(=O)N2CCOCC2)ccc1N1CCCCC1`: the inhibition was 7.35%.
The same measure for `O=C(COc1ccccc1)Nc1cc2c3c(c1)CC(=O)N3CCC2`: 3.19%; for `COc1cccc(Cn2cc(/C=N/NC(=O)c3cc(O)cc(O)c3)c3ccccc32)c1`: 37.5% (active).
Turning to `CCC(=O)NCc1cc(-c2nn(C)c(=O)c3ccccc23)ccc1OC`, the inhibition was -3.52%.
`ON=C1/C(=N\O)CC2(C/C1=N/O)OCCO2`: the inhibition is 32.1% (active).
Take `CCOC(=O)CNC(=O)CSc1ncccc1-c1nc2ccccc2[nH]1`: the inhibition is -4.22%.
The same measure for `COC(=O)C1=C(C)NC(=O)/C1=C/c1ccc(CNS(=O)(=O)c2ccc(C)cc2)o1`: 10.7%; for `COc1cc2c(C(=O)N(C)c3cc(Cl)ccc3OC)cn(C)c(=O)c2cc1OC`: 6.3%; for `O/N=C1\CC2(Cc3nonc31)OCCO2`: 2.79%.
Turning to `CC(C)c1ccc(S(=O)(=O)N2CCN(C(=O)CN3C(=O)NC(C)(c4ccccc4)C3=O)CC2)cc1` (stereo not drawn), the inhibition is 5.24%.
With `CC(=O)N(C1=C(Cl)C(=O)c2ccccc2C1=O)c1ccc(C(=O)O)cc1`, the inhibition is 39% (active).
Take `Cc1ccc(NC(=O)COc2ccc(/C=N\NC(=O)c3cccnc3)cc2)cc1C`: the inhibition was -9.46%.
As to `C[n+]1cccc(C(=O)O)c1`, the inhibition was 4.85%.
Turning to `CCC(CO)Oc1cc(NC(=O)c2cccc(F)c2)c2ncn(C(C)C)c2c1` (stereo not drawn), the inhibition was -2.61%.
Consider `CCOC(=O)c1c(C)[nH]c2c1-c1ccccc1C(=O)C2=O`, for which the inhibition was 58.3% (active).
The same measure for `Cc1ccc(CNS(=O)(=O)c2ccc3c(c2)N(C)CCO3)cc1`: 8.72%.
The same measure for `CCCc1ccc(OCC(O)CN2CCN(C(=O)OCC)CC2)cc1` (stereo not drawn): -2.88%; for `C[C@H](NC(=O)c1ccccc1Cl)C(=O)OCC(=O)N1CCN(c2ccccc2)CC1`: 2.77%.
For `CCOC(=O)c1ccc(-c2ccc(C(=O)Nc3cccnc3)o2)cc1`, the inhibition was -6.74%.
With `CCNC(=O)NNC(=O)C1CC(c2cccs2)=NO1` (stereo not drawn), the inhibition was 14.9%.
In the case of `O=Cc1cn(-c2ccccc2)nc1-c1ccccn1`, the inhibition is 0.88%.
As to `COc1cccc(/C=C/C(=O)OCC(=O)N2CCN(c3ccccc3)CC2)c1`, the inhibition was -3.05%.
Turning to `COc1ccc(N2CCN(C(=O)C3CCN(C(=O)c4ccccc4Cl)CC3)CC2)cc1`, the inhibition was -0.01%.
As to `O=C(COC(=O)c1cccnc1Cl)NC12CC3CC(CC(C3)C1)C2`, the inhibition was 16.2%.
For the compound `Cc1ccc(S(=O)(=O)N2CCN(C)CC2)cc1`, the inhibition was 2.98%.
For `CCCc1nc(N)nc2c1C(=O)CC(C)(C)C2`, the inhibition is 3.91%.
Take `O=C(NC1=CC(=O)c2ccccc2C1=O)c1ccccc1`: the inhibition was 28.6% (active).
For `N#C/C=C1\Sc2ccccc2C(=O)N1CC(=O)N1CCN(S(=O)(=O)c2ccccc2)CC1` the value was 5.99%; for `CN(C)C(=O)CCc1ccc2c3c([nH]c2c1)[C@]1(C)[C@@H](C(=O)N2CCOCC2)C[C@H](CC(=O)NCCc2ccccn2)C(=O)N1CC3`, 12.3%; for `COc1ccc(NC(=O)ON=C2c3ccccc3-c3ccccc32)cc1`, 31.6% (active).
`CC(=O)c1c(C)[nH]c(C(=O)N2CCN(S(=O)(=O)c3ccc(F)c(F)c3)CC2)c1C`: the inhibition was 0.06%.
For `COc1ccc(CN(Cc2ccco2)S(=O)(=O)c2ccc(S(=O)(=O)N3CCCC3)cc2)cc1`, the inhibition was 4.29%.
For `COc1ccccc1C(=O)N(Cc1ccc(C)o1)C1CCS(=O)(=O)C1` (stereo not drawn), the inhibition is 4.66%.
On to `Cc1ccc(C)c(NC(=O)NNC(=O)c2ccc3ccccc3c2O)c1`, for which the inhibition was 39.8% (active).
As for `O=C(NNc1ccccc1Cl)C(O)(c1cccc(C(F)(F)F)c1)c1cccc(C(F)(F)F)c1`, the inhibition is 8.34%.
In the case of `CCOCCCN(C)C1CCN(C(=O)c2oc3ccccc3c2NC(=O)COc2cccc(C)c2)CC1`, the inhibition was 7.03%.
With `COc1ccc(S(=O)(=O)/N=C2\C=C(NS(=O)(=O)c3ccccc3)C(=O)c3ccccc32)cc1`, the inhibition is -2.66%.
For `Cc1nnc(SCCCn2c(N3CCCCC3)nc3c2c(=O)[nH]c(=O)n3C)s1` the value was 5.57%.
Turning to `CCC(CO)Oc1cc(NC(=O)c2cccc3ccccc23)c2ncn(C(C)C)c2c1` (stereo not drawn), the inhibition is -4.73%.
Turning to `CCOC(=O)CCCNC(=O)COC(=O)c1cc(Br)c(Br)s1`, the inhibition is -2.8%.
Turning to `COC(=O)C1=C(C)NC2=C(C(=O)c3ccccc32)C1c1ccc(-c2ccc(C(=O)O)cc2)o1` (stereo not drawn), the inhibition was 46.5% (active).
Consider `CCCCNC(=O)N(O)C1N(/N=C/c2ccccc2O)C(=S)SC1(C)C` (stereo not drawn), for which the inhibition was -1.86%.
In the case of `CC(C)n1cnc2c(NCc3ccccc3)cc(OCC3CCN(C)CC3)cc21`, the inhibition is 49.8% (active).
For `Cc1nc(CNS(=O)(=O)c2ccc(Oc3ccccc3)cc2)cs1` the value was 13.7%; for `CCOC(=O)C1=C(C)c2ccccc2OC1(C)C(=O)OCC` (stereo not drawn), 2.09%.
Turning to `O=C(CCCC(=O)N(CC(=O)NC1CCCC1)Cc1ccccc1Cl)Nc1ccccn1`, the inhibition was 7.22%.
The same measure for `Cc1ccc(C)c2[nH]c(=O)c(CCNC(=O)CC(C)C)cc12`: 13.2%; for `CC(C)c1ccc(NC(=O)[C@@H](NC(=O)N2CC(=O)Nc3ccccc32)C(C)C)cc1`: 6.6%; for `S=C(NCCCc1ccccc1)Nc1ccc(Br)cc1`: 7.28%.
Regarding `O=C(Nc1nnc(-c2ccccc2)o1)c1cccc(S(=O)(=O)N2CCOCC2)c1`, the inhibition is 4.84%.
For `O=C(Nc1ccccc1Cl)N1CCN(c2ccc3nncn3n2)CC1`, the inhibition was 2.34%.
With `COc1ccc(N(CC(=O)NCC2CCCO2)C(=O)CCC(=O)Nc2nccs2)c(OC)c1` (stereo not drawn), the inhibition is 2.48%.
For `CC(c1ccco1)N(C(=O)COc1ccccc1[N+](=O)[O-])c1ccccn1` (stereo not drawn), the inhibition was 10.8%.
Regarding `Cc1cc2cc3c(N)[nH]nc3nc2cc1C`, the inhibition was 5.34%.
Take `CC(Sc1nncs1)C(=O)NCc1ccc2c(c1)OCO2` (stereo not drawn): the inhibition is 4.2%.
Regarding `CN(CC(=O)Nc1ccc(Cl)cc1)C(=O)CNC(=O)c1ccc2ccccc2c1`, the inhibition was 5.2%.
